PubChem BioAssay AID1053 (University of Pittsburgh Molecular Library Screening Center, 2008)
“And” between values parts separate entries of the source, which are not always exact repeats. Equal values may be shown once. Unmarked numbers belong to inactive results. The source made the active and inactive calls. No rule for the calls is given here.

Biological target: Serine/threonine-protein kinase PLK1 (Homo sapiens) (UniProt P53350)
Assay: Plk1 polo box domain binding inhibitors, SAR follow-up, biochemical, fluorescence polarization, purchased analogs (AID 1053)
Conditions: Plk1 PBD fluorescence polarization peptide binding; at 20 µM; active compounds read high

Sequence of Serine/threonine-protein kinase PLK1 (Homo sapiens) (P53350 whole entry, looked up, the tested form may be a part): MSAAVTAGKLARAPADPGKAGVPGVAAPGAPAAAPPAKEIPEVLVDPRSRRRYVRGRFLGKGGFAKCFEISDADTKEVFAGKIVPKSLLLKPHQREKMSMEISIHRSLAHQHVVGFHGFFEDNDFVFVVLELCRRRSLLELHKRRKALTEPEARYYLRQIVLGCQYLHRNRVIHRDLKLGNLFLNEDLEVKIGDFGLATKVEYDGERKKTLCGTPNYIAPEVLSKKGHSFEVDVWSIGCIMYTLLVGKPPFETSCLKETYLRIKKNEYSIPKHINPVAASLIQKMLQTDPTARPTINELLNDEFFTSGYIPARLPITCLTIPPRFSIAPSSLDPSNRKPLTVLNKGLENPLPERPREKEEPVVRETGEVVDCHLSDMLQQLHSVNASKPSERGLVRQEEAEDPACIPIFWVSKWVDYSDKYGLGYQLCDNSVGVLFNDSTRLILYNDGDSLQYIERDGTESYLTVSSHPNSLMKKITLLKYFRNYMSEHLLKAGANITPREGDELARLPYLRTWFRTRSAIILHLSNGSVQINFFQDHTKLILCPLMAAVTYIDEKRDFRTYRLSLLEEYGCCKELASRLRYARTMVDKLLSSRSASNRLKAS

O=C1NC(=O)C(=Cc2c3ccccc3cc3ccccc23)C(=O)N1
inhibition: -41.5%

COc1cc(Br)cc(C=C2C(=O)NC(=O)NC2=O)c1O
inhibition: -39.8%

CCOC(=O)c1ccc(N=C(c2ccccc2)c2c(O)n(C)c(=O)n(C)c2=O)cc1
inhibition: -58.1%

CCCC(=O)c1c(O)[nH]c(=O)[nH]c1=O
inhibition: -47.7% and -64.6%

O=C1NC(=O)C(=Cc2cccn2-c2ccc([N+](=O)[O-])cc2)C(=O)N1
inhibition: -40.9%

Cn1c(O)c(C(=O)c2ccccc2Cl)c(=O)n(C)c1=O
inhibition: -36.4%

Cc1ccc(-c2nc3c(=O)n(C)c(=O)nc-3n(C)n2)cc1
inhibition: 43.1%

CCn1nc(-c2ccc([N+](=O)[O-])cc2)nc2c(=O)n(C)c(=O)nc1-2
inhibition: 60.6% (active)

Cn1nc(-c2ccccc2)nc2c(=O)n(C)c(=O)nc1-2
inhibition: 31.4%

CCn1nc(-c2ccccc2Cl)nc2c(=O)n(C)c(=O)nc1-2
inhibition: 43.6%

CCn1nc(-c2ccccc2)nc2c(=O)n(C)c(=O)nc1-2
inhibition: -2.54%

COc1cc(C=C2C(=O)NC(=O)NC2=O)cc(Cl)c1O
inhibition: -40.9%

CCN(CC)CCOC(=O)c1ccc(N=Cc2c(O)[nH]c(=O)[nH]c2=O)cc1
inhibition: -148% and -184%
